Data from PubChem BioAssay AID1851 (National Center for Advancing Translational Sciences (NCATS), 2009).
Out of some 16,000 compounds screened, about 5,800 (36%) were called active. Inconclusive results (about 23%) are left out. The call rests on the fitted dose curve; in most records, active means well fitted curve in the direction sought with a large enough effect; inconclusive means small, poorly fitted or top-dose-only effect, or effect the other way; inactive means no such curve, though single readings can be large or run the other way. Some of the results follow.

Molecular target: Cytochrome P450 2C19 (Homo sapiens) (UniProt P33261)
Sequence (P33261 whole entry, looked up): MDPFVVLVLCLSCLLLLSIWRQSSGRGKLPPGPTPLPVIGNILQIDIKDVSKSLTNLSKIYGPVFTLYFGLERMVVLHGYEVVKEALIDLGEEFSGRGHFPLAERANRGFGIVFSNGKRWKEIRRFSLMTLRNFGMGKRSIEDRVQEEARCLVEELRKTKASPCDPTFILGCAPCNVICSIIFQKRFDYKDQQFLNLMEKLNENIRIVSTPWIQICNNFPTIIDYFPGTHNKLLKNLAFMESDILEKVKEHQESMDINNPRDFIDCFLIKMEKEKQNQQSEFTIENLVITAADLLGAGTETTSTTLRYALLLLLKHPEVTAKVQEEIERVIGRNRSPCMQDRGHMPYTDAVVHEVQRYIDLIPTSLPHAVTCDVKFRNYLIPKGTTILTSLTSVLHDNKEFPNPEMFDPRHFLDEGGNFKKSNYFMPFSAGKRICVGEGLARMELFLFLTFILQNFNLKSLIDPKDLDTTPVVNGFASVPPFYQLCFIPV
Assay: Cytochrome panel assay with activity outcomes
Settings: recombinant CYP, pro-luciferin dealkylation, luminescence, p450-cyp2c19; series mostly up to 57.1 µM; activity, negative = inhibition: at the top concentration
On the % scale 0 is the no-effect control and ±100 the full control effect.

SMILES | AC50 | activity, negative = inhibition
CCOC(=O)N/N=C1/C[C@@H](O)[C@@H](O)[C@@H]2[C@@H]3C(=O)N(c4cccc(Oc5ccccc5)c4)C(=O)[C@H]3CC[C@@H]12 |  | -10.2% [at 11.4 µM] (inactive)
O=[N+]([O-])c1cc(C(F)(F)F)ccc1NCCCCNS(=O)(=O)c1ccc2ccccc2c1 | 1.78 µM (active) | 
CC(C)(C)NS(=O)(=O)c1ccc(NC(=O)C(Sc2ccccc2)c2ccccc2)cc1 (configuration not stated) | 3.55 µM (active) | 
Clc1ccc(Cl)c(SCCCN2CCNCC2)c1 |  | 11.4% [at 11.4 µM] (inactive)
N=C(N)c1ccccc1 |  | -22% (inactive)
COc1ccc(C(=O)NC2CCN(C(=S)Nc3cccc(C)c3)CC2)cc1 | 8.91 µM (active) | 
O=c1c(-c2cccs2)nc2cncnc2n1C1CC1 |  | -26.9% (inactive)
CC(C)=CCC/C(C)=C/CO/N=C1/C[C@@H](O)[C@@H](O)[C@@H]2[C@@H]3C(=O)N(C4CCCCC4)C(=O)[C@H]3CC[C@H]12 |  | -23.1% [at 11.4 µM] (inactive)
CN1CC[C@@]2(CCCN(C(=O)c3cccc(F)c3)C2)C1 |  | -21.2% (inactive)
CC(C)CC(C(=O)NCC1CCCO1)N(C(=O)Cn1nnc(-c2ccc(F)cc2)n1)c1ccccc1F (configuration not stated) | 25.1 µM (active) | 
Cc1nc(NC(=O)c2ccccc2)sc1-c1csc(Nc2cccc(Cl)c2)n1 | 0.562 µM (active) | 
COC(=O)c1sc2ccccc2c1-n1cccc1C(=O)C(=O)Nc1ccc(Cl)cc1 | 5.01 µM (active) | 
COCCn1c(=O)c(-c2cn(C)c3ccccc23)nc2cnc(N3CCNCC3)nc21 |  | -24.4% (inactive)
CN(N=O)C(=O)N[C@H]1[C@@H](O)[C@H](O)[C@H](CO)O[C@@H]1O |  | 16.7% [at 25.6 µM] (inactive)
COC(=O)CSc1ncc(OC)c(OC)n1 |  | 4.64% (inactive)
O=C(c1cccc(F)c1)N1CCC2(CC1)CCN(C(c1ccccc1)c1ccccc1)CC2 |  | -40.6% (inactive)
COC(=O)N1CCC2(CCN(C(=O)Nc3ccc(OC)cc3)CC2)CC1 |  | -1.54% (inactive)
COc1ccc(CNc2ccnc(-c3cccnc3)n2)c(OC)c1 | 2 µM (active) | 
CCOC(=O)c1cc2c(ccn2C)n1CC(=O)N1CCCC(C)C1 (configuration not stated) | 8.91 µM (active) | 
CC(NC(=O)c1ccc(N2CCCC2=O)cc1)c1ccccc1 (configuration not stated) |  | 0.679% (inactive)
Cc1noc(C)c1C(=O)N1CCC2(CCN(C(=O)Nc3ccccc3)CC2)CC1 |  | -16.5% (inactive)
COCCN(CCOC)S(=O)(=O)c1ccc(C(=O)Nc2nc(C)c(C(C)=O)s2)cc1 |  | -35.5% (inactive)
Cc1ccc2ncc([N+](=O)[O-])n2c1 |  | -12.1% (inactive)

SMILES | AC50 | activity, negative = inhibition
Cc1ccc(NC(=O)c2ccc(NCC3CCCO3)c([N+](=O)[O-])c2)cc1Cl (configuration not stated) | 5.01 µM (active) | 
CN1CCN(c2ncc3nc(-c4cccs4)c(=O)n(-c4ccccc4)c3n2)CC1 |  | 22.2% (inactive)
CCCn1nnnc1-c1cccc(Cl)c1 | 5.01 µM (active) | 
C=CCNc1cnn(-c2ccc(C)cc2)c(=O)c1Cl | 11.2 µM (active) | 
Clc1ccc(-c2nnc(-c3ccccc3)c(N3CCSCC3)n2)cc1 | 14.1 µM (active) | 
COc1cccc(-c2cncnc2NCCN2CCOCC2)c1 |  | -44.4% (inactive)
CCNc1nc(Sc2ccc(C)cc2)cc(C(F)(F)F)n1 | 11.2 µM (active) | 
COc1ccc(-c2nc3cnc(N4CCN(C)CC4)nc3n(C3CC3)c2=O)cc1 |  | 0.141% (inactive)
O=C(O)C1(Nc2ccc(Cl)cc2)CCCC1 |  | 25.8% [at 11.4 µM] (inactive)
NNC(=O)c1ccncc1 | inactive | 
CC(=O)c1cc2ccccc2oc1=O |  | -33.4% [at 25.6 µM] (inactive)
O=c1[nH]ccc2c(O)cccc12 |  | 11.1% (inactive)
O=c1/c(=C\c2ccc(O)cc2)sc2n1C(c1ccccc1)C(c1ccccc1)=NN=2 (configuration not stated) | 1.58 µM (active) | 
COc1cc([C@@H](O)CO)ccc1OS(=O)(=O)O |  | -27.9% (inactive)
COc1cccc([C@@H]2Oc3ccc(OC)cc3C(=O)[C@H]2O)c1 | 1 µM (active) | 
COC(=O)[C@H]1C[C@@H]1[C@H](NC(=O)c1cccnc1)c1ccccc1 |  | -11.7% (inactive)
COc1ccc(CCNC(=O)Cn2c(=O)oc3ccccc32)cc1OC |  | -24.7% (inactive)
Cc1cccc(Sc2c([N+](=O)[O-])ncn2C)n1 |  | -22.4% (inactive)
CCC/C=C(\CCC)C(NC(=O)c1ccc(C(F)(F)F)cc1)c1ccc(C(F)(F)F)cc1 (configuration not stated) |  | -13.6% (inactive)
COc1ccc([N+](=O)[O-])cc1NCc1ccccc1C | 2.82 µM (active) | 
NC(=NCc1ccc(Cl)c(Cl)c1)NC(=O)c1nc(Cl)c(N)nc1N |  | -23% (inactive)
N#CCSc1nc2cc(C(=O)N3CCCC3)ccc2c(=O)n1Cc1ccccc1 | 11.2 µM (active) | 
Clc1ccccc1CNCC1CCC(CNCc2ccccc2Cl)CC1 (configuration not stated) | 0.794 µM (active) | 

SMILES | AC50 | activity, negative = inhibition
COc1ncc2nc(-c3ccc(F)cc3)c(=O)n(CCc3ccccc3)c2n1 |  | -5.58% (inactive)
O=C(O)c1ccc(NCc2nc3cc4ccccc4cc3[nH]2)cc1 |  | 60.6% [at 11.4 µM] (inactive)
Cc1ccc2c(c1)N[C@H](c1ccc(C(=O)O)cc1)c1cccn1-2 |  | -26.9% [at 11.4 µM] (inactive)
COc1ccc2[nH]cc(CCNc3cc(-c4ccccc4OC)ncn3)c2c1 | 3.16 µM (active) | 
CCc1cccc2c(C=C(C#N)C#N)cn(CC(=O)N3CCCC3)c12 |  | 53.7% (inactive)
COc1ccc(N(CC(=O)NCc2cccc(OC)c2)S(=O)(=O)c2c(C)noc2C)cc1 | 2 µM (active) | 
O=C(C1CCN(S(=O)(=O)c2cccc3nsnc23)CC1)N1CCc2ccccc21 | 14.1 µM (active) | 
COC(=O)c1[nH]c2ccc(Br)cc2c1NC(=O)CN1CCN(C2CCCCC2)CC1 | 15.8 µM (active) | 
Cc1ccc(/C=C/c2nnc(-c3ccc(C)cc3)o2)cc1 |  | -16.4% (inactive)
CC[C@H](NC(C)C)[C@H](O)c1ccc(O)c(O)c1 |  | -17.7% (inactive)
Cc1noc(C)c1C(=O)N1CCC2(CCCN(C(=O)Nc3cccc(F)c3)C2)CC1 |  | -29.5% (inactive)
CCNc1ncc2nc(-c3cc(F)cc(F)c3)c(=O)n(CCOC)c2n1 |  | -41.4% (inactive)
Cc1nn(CC(O)COc2ccc3c(c2)CCC3)c(C)c1Br (configuration not stated) | 2 µM (active) | 
O=C(c1cnccn1)N1CCC2(CCCN(Cc3nccs3)C2)CC1 | 15.8 µM (active) | 
Cc1nccn1C[C@@H]1CCc2c(c3ccccc3n2C)C1=O |  | -18.2% [at 25.6 µM] (inactive)
O=S(=O)(O)CCCc1cccc2ccccc12 |  | 21.3% [at 11.4 µM] (inactive)
COc1cc2c(C(=O)NCc3ccc(C)o3)cn(CC(C)C)c(=O)c2cc1OC | 35.5 µM (active) | 
CC1=C(C(=O)OCc2ccccc2)C(c2ccc([N+](=O)[O-])cc2)NC(=O)N1CCCCCC(=O)O (configuration not stated) |  | -36% (inactive)
Cc1cccc(C(=O)NC2CCN(C(=S)NCc3ccco3)CC2)c1 | 28.2 µM (active) | 
CC(=O)N1CCc2cc(Br)cc(S(=O)(=O)N3CCN(C(=O)c4ccco4)CC3)c21 | 4.47 µM (active) | 
S=C1SCN(C2CCCCCCCCCCC2)CN1C1CCCCCCCCCCC1 | 3.98 µM (active) | 
Cc1cc2ccccc2nc1SCC(=O)Nc1nc(-c2ccccc2)cs1 |  | -7.04% (inactive)
Cc1ccc(C(=O)N2CCN(c3ccc(C(F)(F)F)cn3)CC2)cc1 | 25.1 µM (active) | 

SMILES | AC50 | activity, negative = inhibition
COc1ccc(C[C@H](N)C(=O)N[C@@H]2[C@H](O)[C@H](n3cnc4c(N(C)C)ncnc43)O[C@@H]2CO)cc1 |  | 10.8% [at 25.6 µM] (inactive)
CC[C@H]1CC[C@H]2[C@@H]3CC=C4C[C@H](OC(C)=O)[C@@H](N)C[C@@]4(C)[C@H]3CC[C@@]12C |  | 22.6% [at 11.4 µM] (inactive)
CCn1cc(C(=O)N/N=C(/C)c2ccc(F)cc2)c(=O)c2cc(F)c(N3CCCC3)cc21 | 4.47 µM (active) | 
O=C(O)c1[nH]c2c([N+](=O)[O-])cc([N+](=O)[O-])cc2c1C(=O)O |  | 39.2% [at 11.4 µM] (inactive)
NC(=O)CNC(=O)[C@@H]1CC2(CC(c3ccc(Cl)cc3)=NO2)CN1C(=O)c1ccccc1 (some centres not stated) |  | 2.94% (inactive)
CCC(C)C1NC(=S)N(C2CCCCC2)C1=O (configuration not stated) | 2 µM (active) | 
c1ccc2c(CC3=NCCN3)cccc2c1 |  | -5.96% [at 25.6 µM] (inactive)
COC(=O)c1nn(-c2ccccc2)c(-c2ccccc2)c1C(=O)c1ccccc1 | 8.91 µM (active) | 
COCCn1c(=O)c(-c2cn(C)c3ccccc23)nc2cnc(OCc3ccccc3)nc21 |  | -1.54% (inactive)
COc1ncc2nc(CCc3ccccc3)c(=O)n(C3CC3)c2n1 | 15.8 µM (active) | 
Cc1ccc(NC(=O)N/C=C/c2ccco2)cc1C | 3.16 µM (active) | 
Cc1cccc(NC(=O)CSc2nc(COc3ccccc3)nc3ccccc23)c1C | 2 µM (active) | 
COc1ccccc1NC(=O)CN1CCN(CC(=O)Nc2ccc(OCc3ccccc3)cc2)CC1 | 0.631 µM (active) | 
O=C(Nc1nc(-c2ccccc2)cs1)c1ccc(Br)o1 | 14.1 µM (active) | 
NCCSSCCN | inactive | 
Cc1cc(C)n2c(SCC(=O)N(C)C3CCS(=O)(=O)C3)nnc2n1 (configuration not stated) |  | -14.2% (inactive)
COc1cccc(NC(=O)Cc2c(C(=O)O)[nH]c3ccccc23)c1 |  | -10.4% (inactive)
O=c1oc(-c2ccco2)nc2c1cnn2-c1ccccc1 | 7.08 µM (active) | 
O=C(C/C=N/OCc1ccc(Cl)cc1Cl)c1ccc(Cl)cc1 | 0.794 µM (active) | 
COCCN(C(=O)C(C)C)c1nnc(-c2ccc(C)cc2)s1 | 7.94 µM (active) | 
FC(F)(F)c1ccccc1-n1ccnc1 |  | -21.1% (inactive)
Cc1ccnc(N)c1 |  | -27.7% (inactive)
Cc1cc(O)c(/C=N/Nc2cccc(Cl)c2)c(=O)o1 | 3.16 µM (active) | 
